In PubChem BioAssay (NCATS) one finds Potency and viability (% of DMSO control) data, which are given here for 15 compounds.

Results filed as inconclusive are left out. Active and inactive are the calls of the source. Calls come from the whole dose curve; as a rule, active = well fitted cell-killing curve with a large enough effect; inconclusive = small, poorly fitted or top-dose-only effect, or effect the other way; inactive = no such curve, though single readings can be large or run the other way.
Potency is the fitted concentration of half-maximal effect.

The test is described as follows: Quantitative High-Throughput drug screen in 47 multiple myeloma cell lines against the NCATS MIPE library collection: UTMC2_PLB cell viability assay (AID 1919868). Note: nearly all actives have a fitted effect of over 55% in size. Conditions: CellTiter-Glo ATP luminescence, 48 h; viability (% of DMSO control): at 45.8 µM (top of the series). The source says: PI: Beverly A. Mock Ph.D.
Laboratory of Cancer Biology and Genetics,
Center for Cancer Research, National Cancer Institute,
National Institute of Health, Bethesda, Maryland
Drug resistance and disease progression are common in multiple myeloma (MM) patients, underscoring the need for new therapeutic combinations. […] We hypothesized that effective combinations would reduce MYC expression and enhance p16 activity. […] These preclinical data identify potentially useful drug combinations for evaluation in drug-resistant MM and reveal potential mechanisms of combined drug sensitivity.
Described herein is the primary MIPE qHTS used to cherrypick compounds. Validated compounds were then further tested for potential synergistic activiy.
[1] Peat TJ, Gaikwad SM, Dubois W, Gyabaah-Kessie N, Zhang S, Gorjifard S, Phyo Z, Andres M, Hughitt VK, Simpson RM, Miller MA, Girvin AT, Taylor A, Williams D, D'Antonio N, Zhang Y, Rajagopalan A, Flietner E, Wilson K, Zhang X, Shinn P, Klumpp-Thomas C, McKnight C, Itkin Z, Chen L, Kazandijian D, Zhang J, Michalowski AM, Simmons JK, Keats J, Thomas CJ, Mock BA. Drug combinations identified by high-throughput screening promote cell cycle transition and upregulate Smad pathways in myeloma. Cancer Lett. 2023 Aug 1;568:216284. doi: 10.1016/j.canlet.2023.216284. Epub 2023 Jun 24. PMID: 37356470; PMCID: PMC10408729.
SEQUENCE No. (e.g., 1, 2, 3, etc.); […] (e.g., Cells, Incubation, Reagent, etc.); VALUE and DESCRIPTION.
1; Cells; 5 uL; white, solid bottom 1536-well Greiner assay plate.
2; Compounds; 23 nL; Kalypsis pin tool (Wako USA) equipped with a 1536-well pin head to transfer to the assay plates.
3; Incubation; 48 hours; 37C incubation.
4; Reagent;5uL; CellTiter Glo (Promega).
5; Detector; 425V; Luminescence; Viewlux PerkinElmer.
NOTES (numbers refer to Sequence numbers above)
1. The cell-based screening methods employed in this study were like those previously published. Briefly, the corresponding myeloma cell lines were screened in 1,536-well plates with 500 cells, 5-uL per well for inhibition of cell viability (assessed by measuring ATP levels with CellTiterGlo).
2. NCATS MIPE 4.0 library of approved and investigational drugs were added using the Kalypsis pin tool. Wells treated with DMSO only for 100% viability and media only for 0% viability were used as controls.
3. The assay plates were covered and incubated for 48 hours in a 37C, 5% CO2 incubator with controlled humidity.
4. After 48 hours, CellTilter-GloTM luminescent substrate mix (Promega) reagent was added to the assay plate and plates we incubated for 5 min at room temperature.
5. Signal was measured as median relative luminescence units on a ViewLux (PerkinElmer) multiplate reader.
[1] Heske CM, Davis MI, Baumgart JT, Wilson K, Gormally MV, Chen L, Zhang X, Ceribelli M, Duveau DY, Guha R, Ferrer M, Arnaldez FI, Ji J, Tran HL, Zhang Y, Mendoza A, Helman LJ, Thomas CJ. Matrix Screen Identifies Synergistic Combination of PARP Inhibitors and Nicotinamide Phosphoribosyltransferase (NAMPT) Inhibitors in Ewing Sarcoma. Clin Cancer Res. 2017 Dec 1;23(23):7301-7311. doi: 10.1158/1078-0432.CCR-17-1121. Epub 2017 Sep 12. PMID: 28899971; PMCID: PMC6636827.
Consider `COC1(CS(=O)c2ccccc2)CCN(CCc2c[nH]c3ccc(F)cc23)CC1` (stereo not given), for which the Potency result is “inactive”.

As for `Cc1sc2c(c1C)C(c1ccc(Cl)cc1)=N[C@@H](CC(=O)OC(C)(C)C)c1nnc(C)n1-2`, the Potency is 662 nM (active).

On to `COc1ccc(C(=O)c2c(C)n(CCN3CCOCC3)c3ccccc23)cc1`, for which the Potency result is “inactive”.

With `CC(O)(CS(=O)(=O)c1ccc(F)cc1)C(=O)Nc1ccc(C#N)c(C(F)(F)F)c1` (stereo not given), the Potency was 4180 nM (active).

On to `C[C@@H]1[C@@H](CC(C[C@H]2O[C@@H]3O[C@]4(C)CC[C@@H]5[C@H](C)CC[C@@H]([C@H]2C)[C@@]35OO4)C[S+](=O)([O-])c2ccc(COC(=O)N(C)C)cc2)O[C@@H]2O[C@]3(C)CC[C@H]4[C@H](C)CC[C@@H]1[C@@]24OO3` (stereo not given in full), for which the Potency is 187 nM (active).

Regarding `N[C@@H](Cc1ccc(N(CCCl)CCCl)cc1)C(=O)O`, the Potency is 935 nM (active).

In the case of `COC[C@H]1OC(=O)c2coc3c2[C@@]1(C)C1=C(C3=O)C2CCC(=O)[C@@]2(C)C[C@H]1OC(C)=O` (stereo not given in full), the Potency was 264 nM (active).

Regarding `C=C(C)[C@H]1Cc2c(ccc3c2O[C@@H]2COc4cc(OC)c(OC)cc4[C@@H]2C3=O)O1`, the Potency is 332 nM (active).

With `O=C1CC[C@@]2(O)[C@H]3Cc4ccc(O)c5c4[C@@]2(CCN3CC2CC2)[C@H]1O5`, the Potency entry is “inactive”.

For the compound `C[C@@H]1[C@@H](C(=O)C[C@H]2O[C@@H]3O[C@]4(C)CC[C@@H]5[C@H](C)CC[C@@H]([C@H]2C)[C@@]35OO4)O[C@@H]2O[C@]3(C)CC[C@H]4[C@H](C)CC[C@@H]1[C@@]24OO3`, the Potency is 166 nM (active).

Turning to `COc1ccc(C(CN(C)C)C2(O)CCCCC2)cc1` (stereo not given), the Potency result was “inactive”.

On to `CN1CCN(C(=O)O[C@H]2c3nccnc3C(=O)N2c2ccc(Cl)cn2)CC1`, for which the viability (% of DMSO control) was 181% (active).

For the compound `CN(C)CCN(C)CCc1ccc(Cl)c(Cl)c1`, the Potency entry was “inactive”.

Regarding `C[C@@H]1O[C@@H](O[C@H]2C[C@@H](O)[C@]3(CO)[C@H]4[C@H](O)C[C@]5(C)[C@@H](C6=CC(=O)OC6)CC[C@]5(O)[C@@H]4CC[C@]3(O)C2)[C@H](O)[C@H](O)[C@H]1O`, the Potency is 11.8 nM (active).

`COc1ccc2c(c1OC)CN1CCc3cc4c(cc3C1C2)OCO4` (stereo not given): the Potency was 2090 nM (active).
